Data reported in PubChem BioAssay (EPA / NIEHS).
Active and inactive are the calls of the source. How the source made its calls: active means hit-call score of the fitted dose curve at least 0.9, where 1 is the maximum; inactive means score below 0.9.

Assay: ATG_SREBP_CIS: Attagene CIS-FACTORIAL HepG2 Assay for human Sterol Regulatory Element Binding (SREBP) (AID 2282962)
Conditions: HepG2 Attagene cis-factorial SREBP reporter, mRNA; actives raise or lower the signal
Procedure: ATG_CIS is a cell-based, multiplexed-readout assay that uses HepG2, a human liver cell line, with measurements taken at 24 hours after chemical dosing in a 24-well plate.ATG_SREBP_CIS is one of 52 assay component(s) measured or calculated from the ATG_CIS assay. It is designed to make measurements of mRNA induction, a form of inducible reporter, as detected with fluorescence intensity signals by Reverse transcription polymerase chain reaction (RT-PCR) and Capillary electrophoresis technology.Data from the assay component ATG_SREBP_CIS was analyzed into 1 assay endpoint. This assay endpoint, ATG_SREBP_CIS, was analyzed with bidirectional fitting relative to DMSO as the negative control and baseline of activity. Using a type of inducible reporter, measures of mRNA for gain or loss-of-signal activity can be used to understand the reporter gene at the transcription factor-level as they relate to the gene SREBF1. Furthermore, this assay endpoint can be referred to as a primary readout, because this assay has produced multiple assay endpoints where this one serves a reporter gene function. To generalize the intended target to other relatable targets, this assay endpoint is annotated to the dna binding intended target family, where the subfamily is basic helix-loop-helix leucine zipper.
Human liver HepG2 cells are transiently transfected with multiple reporter transcription units (MRTUs) in 6-well plates using FuGene 6 reagent (Roche; 3 ml FuGene/1 mg DNA). The MRTU constructs are regulated by a cis-regulating element (promoter). […] A major difference between the CIS and TRANS system is that in CIS activities of endogenous TFs are measured, whereas the TRANS assay evaluates changes in activities of exogenous, chimeric NR-Gal4 proteins. […] At the end of 24 hour incubation, total RNA was isolated using TriZol reagent (Invitrogen). The isolated RNA is then reverse-transcribed using oligo(dT) primer and Mo-MLV reverse transcriptase (Invitrogen) with DNAse I (Ambion) treatment for 30 min. The one-tenth of the produced cDNA was amplified by PCR using Taq DNA polymerase (Invitrogen) and two reporter sequence-specific primers. The PCR products were fluorescently labeled by primer extension with 6-arboxyfluorescein (6-FAM) 5'-labeled reporter sequence-specific primer (2 min at 95 C, 20 s at 68 C and 10 min at 72 C) and these products were digested with 5U of HpaI (New England Biolabs) for 2h at 37 C. The fragments were purified using Qiaquick PCR columns (Qiagen), analyzed on an ABI 3130xL genetic analyzer (Applied Biosystems) with peak positions identified by using a set of X-rhodamine (ROX)-labeled MapMarker1000 molecular weight standards (BioVentures). The raw capillary electrophoresis data was processed using Attagraph software (Attagene).

Question: For `CCCCCCOCCOCCO`, which outcome is on record?
Answer: Its outcome is “inactive”.

Question: With `CCCCCCC(C)Nc1ccc(Nc2ccccc2)cc1` (stereo not given) as the compound, how does the outcome read?
Answer: Its outcome is “inactive”.

Question: For `CCCCCCCCCCCCS(=O)(=O)Cl`, which outcome is on record?
Answer: Its outcome is “inactive”.

Question: For `C=C(C)C1CC=C(C)C(=O)C1` (stereo not given), which outcome is on record?
Answer: Its outcome is “inactive”.

Question: For `CC(CN=Cc1ccccc1O)N=Cc1ccccc1O` (stereo not given), which outcome is on record?
Answer: The outcome was “inactive”.

Question: Which outcome does the source give for `COc1ccc(N)c([N+](=O)[O-])c1` here?
Answer: Its outcome is “inactive”.

Question: With `OCCOCCN1CCN(C2=Nc3ccccc3Sc3ccccc32)CC1` as the compound, how does the outcome read?
Answer: The outcome was “inactive”.

Question: With `CCc1ccc(O)cc1` as the compound, how does the outcome read?
Answer: Its outcome is “inactive”.

Question: For `C[C@H](CCC(=O)NCC(=O)O)[C@H]1CC[C@H]2[C@@H]3[C@H](O)C[C@@H]4C[C@H](O)CC[C@]4(C)[C@H]3C[C@H](O)[C@]12C`, which outcome is on record?
Answer: The outcome was “inactive”.

Question: With `O=[N+]([O-])c1ccc(O)cc1C(F)(F)F` as the compound, how does the AC50 read?
Answer: Its AC50 is 100 µM (active).

Question: With `CCCCOC(=O)CCCCCCCC(=O)OCCCC` as the compound, how does the outcome read?
Answer: Its outcome is “inactive”.

Question: Which outcome does the source give for `c1ccc2cc(Nc3ccc(Nc4ccc5ccccc5c4)cc3)ccc2c1` here?
Answer: Its outcome is “inactive”.

Question: Which outcome does the source give for `CCCCCC(=O)CC` here?
Answer: The outcome was “inactive”.

Question: Which outcome does the source give for `N#Cc1cscn1` here?
Answer: The outcome was “inactive”.

Question: Which outcome does the source give for `O=C1c2ccccc2C(=O)c2c(O)ccc(O)c21` here?
Answer: Its outcome is “inactive”.

Question: For `C=CC(=O)OCCCC`, which outcome is on record?
Answer: The outcome was “inactive”.

Question: With `NC(=S)NNC(N)=S` as the compound, how does the outcome read?
Answer: The outcome was “inactive”.

Question: For `C=C(C)C(=O)OCCOCCOCCOC(=O)C(=C)C`, which outcome is on record?
Answer: The outcome was “inactive”.

Question: For `CC=CC=CCOC(=O)C(C)C`, which outcome is on record?
Answer: Its outcome is “inactive”.

Question: For `C#CC(C)(O)CC(C)C` (stereo not given), which outcome is on record?
Answer: Its outcome is “inactive”.

Question: Which outcome does the source give for `CCN(CCN)c1cccc(C)c1` here?
Answer: The outcome was “inactive”.

Question: For `CS(=O)(=O)OCCCCOS(C)(=O)=O`, which outcome is on record?
Answer: Its outcome is “inactive”.

Question: With `CC(C)Nc1nc(N)nc(Cl)n1` as the compound, how does the outcome read?
Answer: Its outcome is “inactive”.

Question: Which outcome does the source give for `CC(=O)O[C@H]1C[C@@H]2CC[C@@]1(C)C2(C)C` here?
Answer: Its outcome is “inactive”.

Question: Which outcome does the source give for `CC=Cc1ccc(OC)c(OC)c1` here?
Answer: The outcome was “inactive”.

Question: For `Cc1ncc[nH]1`, which outcome is on record?
Answer: Its outcome is “inactive”.

Question: For `C1=CC2C3C=CC(C3)C2C1` (stereo not given), which outcome is on record?
Answer: Its outcome is “inactive”.

Question: Which outcome does the source give for `CS(=O)(=O)c1ccc(C2=C(c3ccccc3)C(=O)OC2)cc1` here?
Answer: Its outcome is “inactive”.

Question: With `CC(=O)CC(=O)Nc1ccccc1` as the compound, how does the outcome read?
Answer: Its outcome is “inactive”.

Question: With `CC(C)NCC(O)COc1ccc(CC(N)=O)cc1` (stereo not given) as the compound, how does the outcome read?
Answer: The outcome was “inactive”.

Question: For `COc1ccc(COC(C)=O)cc1`, which outcome is on record?
Answer: The outcome was “inactive”.

Question: Which outcome does the source give for `CC(=O)O[C@@H]1C[C@@H]2CC[C@@]1(C)C2(C)C` here?
Answer: The outcome was “inactive”.

Question: For `CCCCCCCCSCCO`, which outcome is on record?
Answer: Its outcome is “inactive”.

Question: For `Cc1ncc([N+](=O)[O-])n1CCO`, which outcome is on record?
Answer: The outcome was “inactive”.

Question: For `CCCCC1CCC(O)CC1` (stereo not given), which outcome is on record?
Answer: The outcome was “inactive”.

Question: Which outcome does the source give for `C=CC(=C)CCCC(C)(C)OC(C)=O` here?
Answer: The outcome was “inactive”.

Question: Which outcome does the source give for `CC/C=C\CCOC(=O)CC` here?
Answer: The outcome was “inactive”.

Question: For `COC(=O)c1ccc([N+](=O)[O-])cc1`, which outcome is on record?
Answer: The outcome was “inactive”.

Question: Which outcome does the source give for `CCCCSCCCC` here?
Answer: Its outcome is “inactive”.

Question: Which outcome does the source give for `CC(=O)NCCO` here?
Answer: The outcome was “inactive”.
